# Reference: ChEMBL document CHEMBL1201862, “PubChem BioAssay data set” (2004)
# Out of some 15,000 sequences screened, about 800 (5.3%) were called active. Rule as the data show it: active = GI50 up to about 1.1 µM and inactive = higher. Only a sample is shown. Results with a measured potency or affinity are listed apart.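 All cell lines were grown in 96-well plates and treated with compound for 48 hours. GI50: concentration for 50% inhibition of growth.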
# Test system: DMS-114
# Experiment: NCI tumour cell line growth inhibition, 48 h
row,Substance,GI50 [µM]
1,"[Bis(aminomethyl)tetramethylenesilane]dichloropaltinum(II), CHEMBL2146205",5.89
2,"[Bis(aminomethyl)diethylsilane]tetrachloroplatinum(IV), CHEMBL2146203",2.23
3,"cis-Bis[[(trimethylsilyl)methyl]amino]tetrachloroplatinum(IV), CHEMBL2146191",4.09
4,"[Bis(aminomethyl)pentamethylenesilane]dichloropaltinum(II), CHEMBL2146202",4.01
5,"[Bis(aminomethyl)dimethylsilane]dichloroplatinum (II), CHEMBL2146201",12
6,"[Bis(aminomethyl)pentamethylenesilane]tetrachloropaltinum(IV), CHEMBL2146204",2
7,"[Bis(aminomethyl)ethylmethylsilane]tetrachloroplatinum(IV), CHEMBL2146192",1.17
8,"mu-(1,7-nanodiamine-N,N')bis-(cis-aminedichloroplatimum (II)), CHEMBL2146215",6.18
9,"[Bis(aminomethyl)dimethylsilane]tetrachloroplatinum(IV), CHEMBL2146190",1.38
10,"[Bis(aminomethyl)tetramethylenesilane]tetrachloropaltinum(IV), CHEMBL2146189",1.91
